# Bioassay records from PubChem.
# This is a sample that favours compounds with a hit; in the whole collection about 1.6% have one here.
# UBC9 SUMO inh – inhibitors of in vitro SUMOylation cascade, primary screen, biochemical, HTRF, uHTS. HTRF SUMOylation assay, SAE1/SAE2 + UBC9. AID 2006, 2009. inhibition, % at 35 µM. 0.36% of 290,000 active; in the data active means inhibition above about 50%, passing the limit was not always enough; inconclusive means no clear call, values can overlap the other calls
# Target sequence (P63279 whole entry, looked up): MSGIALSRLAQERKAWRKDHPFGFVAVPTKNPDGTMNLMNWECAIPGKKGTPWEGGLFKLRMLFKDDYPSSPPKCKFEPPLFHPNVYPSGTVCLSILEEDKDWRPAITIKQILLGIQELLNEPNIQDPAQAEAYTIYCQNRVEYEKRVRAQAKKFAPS
# SIRT5 inh – SIRT5 desuccinylase inhibitors, primary screen, biochemical, fluorescence imaging, single point, set 5; NAD-dependent protein deacylase sirtuin-5, mitochondrial (Homo sapiens), Q9NXA8; Purified SirT5, succinyl-peptide AMC, trypsin-coupled fluorescence; inhibition, % at 15 µM; 1.1% of 330,000 active; AID 652115, 2013; in the data active means inhibition above about 15%; inconclusive means no clear call, values can overlap the other calls
# Casp6 inh – human caspase-6 inhibitors, primary screen, biochemical, VEID-R110 fluorescence, single point, set 2; 0.53% of 350,000 active; purified caspase-6, Z-VEID-R110 cleavage fluorescence; inhibition, % at 12.5 µM;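 active means mean inhibition across replicates at least about 35%, with every replicate also reaching that limit, limit read from the data; inconclusive means only one of the two criteria met; inactive means neither criterion met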;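 further: 0% = median of neutral control wells and 100% = no fluorescence left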
# NSD2 inh – NSD2 histone methyltransferase inhibitors, primary screen, biochemical, AlphaScreen, single concentration, set 2; 0.54% of 310,000 active; NSD2 peptide methylation, 120 min; inhibition, % at 12.5 µM; in the data active means inhibition above about 50%
# Numbers without * were called inactive; ? = inconclusive; / = no result shown.
SMILES,UBC9 SUMO inh,SIRT5 inh,Casp6 inh,NSD2 inh
NS(=O)(=O)c1ccc(-c2ccc(C=C3C(=O)NC(=S)NC3=O)o2)cc1,9.0,35.4*,19.5,/
O=C(CCc1ccccc1)N1Cc2cc(N3CCOCC3)ccc2-n2nncc2C1,/,2.1,-2.9,/
CN(C)CC#Cc1ccc([C@@H]2[C@@H](CO)N3CCCCN(C(=O)Cc4ccccn4)C[C@H]23)cc1,/,-2.7,1.1,/
O=C1NC(=O)C(=Cc2cc3c(cc2[N+](=O)[O-])OCO3)C(=O)N1,98.6*,2.9,16.8,7.1
O=C(O)c1c[nH]c2ccc(S(=O)(=O)N(CCCl)CCCl)cc12,-6.3,/,/,0.6
CC(=O)OC1(c2ccccc2)CCN(C)CC1(C)C (configuration not stated),11.8,15.3*,4.0,-2.8
CCCCN1CCC(C#N)(Nc2ccccc2)CC1,-6.9,21.7*,-3.1,-6.2
N#C/C(=C(/O)c1ccc(S(=O)(=O)N(CCCl)CCCl)cc1)c1nc2ccccc2[nH]1,52.9*,-6.0,-0.7,-0.7
CN(C)[C@@H]1C(=O)C(C(N)=O)=C(O)[C@@]2(O)C(=O)C3=C(O)c4c(O)cccc4[C@@](C)(O)C3[C@H](O)C12 (some centres not stated),/,36.0*,45.1*,/
OCC[n+]1c2ccccc2nc2ccc(N3CCOCC3)cc21,-139.7,-3.3,5.8,82.4*
CC(C)CC#Cc1ccc([C@@H]2[C@H]3CN(C(=O)Cc4ccccn4)CCCCN3[C@H]2CO)cc1,/,9.7,-1.7,/
C[n+]1c(-c2ccccc2)c2cc(N)ccc2c2ccc(N)cc21,100.8*,2.7,/,/
O=C(O)c1cccc2c1NC(c1cccc([N+](=O)[O-])c1)C1CC(Sc3ccccc3[N+](=O)[O-])C(Cl)C21 (configuration not stated),/,8.0,54.2*,-0.2
Cc1cc(/C=C2\C(=O)NC(=O)N(c3ccccc3)C2=O)c(C)n1-c1ccc(C(=O)O)c(Cl)c1,9.4,-3.2,38.1*,7.2
COc1ccc(OC(=O)N(C)C[C@@H]2OCc3ccccc3-c3c(n(C)c4ccccc34)C(=O)N([C@@H](C)CO)C[C@@H]2C)cc1,/,7.4,7.7,/
CCOc1cc(-c2nc3c(C)cccn3c2NCC2CCCO2)ccc1O (configuration not stated),52.1*,/,/,1.3
COC(=O)[C@@H]1[C@@H](CO)[C@@H]2Cn3c(ccc(-c4ccccc4)c3=O)[C@H]1N2CCc1ccccc1,/,16.1*,1.8,/
O=C(Cc1cccnc1)N1CCCCN2[C@H](C1)[C@H](c1ccc(C#CC3(O)CCCC3)cc1)[C@@H]2CO,/,-3.2,-2.0,/
O=C1NC(=O)C(=Cc2ccccc2[N+](=O)[O-])C(=O)N1,/,/,0.6,-1.1
CCCC#Cc1ccc([C@@H]2[C@@H](CO)N3CCCCN(C(=O)Cc4ccccn4)C[C@@H]23)cc1,/,-0.1,-6.1,/
BrCCc1ccccc1,/,/,0.9,/
CN1CCN(C(=O)CN=[N+]=[N-])CC1,/,-5.2,1.7,/
Cc1cc2c(C(C)C)c(O)c(O)c(C=O)c2c(O)c1-c1c(C)cc2c(C(C)C)c(O)c(O)c(C=O)c2c1O,94.9*,24.8*,17.9,/
Cc1ccc2c(c1Cl)NC(C(=O)O)C1CC(Sc3ccccc3[N+](=O)[O-])C(Cl)C21 (configuration not stated),32.5,/,/,-7.0
C[N+](C)(C)Cc1ccccc1,-21.4,-1.6,75.7*,/
SMILES,UBC9 SUMO inh,SIRT5 inh,Casp6 inh,NSD2 inh
CCCNC(=O)[C@@H]1[C@@H](CO)[C@@H]2Cn3c(cccc3=O)[C@@H]2N1CC,/,3.5,1.1,/
Nc1ccc2ccc3cccc[n+]3c2c1,?,0.7,-62.6,24.2
CN(C)C1C(=O)C(C(N)=O)=C(O)C2(O)C(=O)C3=C(O)c4c(O)cccc4C(C)(O)C3CC12 (configuration not stated),25.1,/,/,/
Cc1ccc(OCCSC2=NN2c2cc(C)nc(N)n2)cc1,2.9,20.6*,-1.4,0.9
O=C(Cc1cccs1)N1Cc2ccccc2-n2nncc2C1,/,4.3,40.8*,/
COC(=O)[C@@H]1[C@@H](CO)[C@@H]2Cn3c(ccc(-c4ccccc4F)c3=O)[C@H]1N2Cc1ccccc1,/,4.1,-1.4,/
CN(C)[C@@H]1C(=O)C(C(N)=O)=C(O)[C@@]2(O)C(=O)C3=C(O)c4c(O)ccc(Cl)c4[C@@](C)(O)C3C[C@@H]12 (some centres not stated),27.9,10.6,44.0*,/
CN1CCN(c2ccc3nccnc3c2)CC1,58.4*,-1.2,0.0,-2.7
